# Experimental data as given in PMC7862700, “An all-to-all approach to the identification of sequence-specific readers for epigenetic DNA modifications on cytosine”.
# Experiments:
# Assay in all cases: DAPPL (digital affinity profiling via proximity ligation, sequencing); 10 mM Tris-HCl pH 7.5, 50 mM NaCl, 1 mM DTT, 4% glycerol, room temperature, 30 min; GST-TFs on glutathione beads, 16-mer random dsDNA library, 0.1% formaldehyde crosslink after washing; high values mean tight binding
# Conditions in all cases: protein: recombinant; tags: N-terminal GST; dsDNA, one strand shown
# FEV = biological target: T1, FEV (Homo sapiens, UniProt Q99581 1-238)
# T1 sequence: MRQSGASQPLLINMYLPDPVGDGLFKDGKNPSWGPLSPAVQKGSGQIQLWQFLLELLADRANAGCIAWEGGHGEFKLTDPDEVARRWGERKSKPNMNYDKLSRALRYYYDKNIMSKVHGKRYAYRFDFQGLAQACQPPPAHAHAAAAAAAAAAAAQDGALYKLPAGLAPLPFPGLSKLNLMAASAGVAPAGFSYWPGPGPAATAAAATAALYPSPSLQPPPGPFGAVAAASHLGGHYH
# Outline: (§1)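 GST fusions of human transcription factors were expressed in yeast and captured with glutathione beads. Once given DNA barcodes and pooled alongside a tag-only sample, they were incubated for 30 min at room temperature with 200 nmole of a random double-stranded 16-mer DNA library in Tris/NaCl/DTT/glycerol buffer, then washed, crosslinked (0.1% formaldehyde), proximity-ligated, PCR-amplified and sequenced on an Illumina NextSeq500. The binding signal of each hexamer is its read frequency for a factor divided by its frequency for the tag-only sample.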
# ETV5 = ETV5 (Homo sapiens, UniProt P41161 1-510)
# ETV5, sequence (P41161 whole entry): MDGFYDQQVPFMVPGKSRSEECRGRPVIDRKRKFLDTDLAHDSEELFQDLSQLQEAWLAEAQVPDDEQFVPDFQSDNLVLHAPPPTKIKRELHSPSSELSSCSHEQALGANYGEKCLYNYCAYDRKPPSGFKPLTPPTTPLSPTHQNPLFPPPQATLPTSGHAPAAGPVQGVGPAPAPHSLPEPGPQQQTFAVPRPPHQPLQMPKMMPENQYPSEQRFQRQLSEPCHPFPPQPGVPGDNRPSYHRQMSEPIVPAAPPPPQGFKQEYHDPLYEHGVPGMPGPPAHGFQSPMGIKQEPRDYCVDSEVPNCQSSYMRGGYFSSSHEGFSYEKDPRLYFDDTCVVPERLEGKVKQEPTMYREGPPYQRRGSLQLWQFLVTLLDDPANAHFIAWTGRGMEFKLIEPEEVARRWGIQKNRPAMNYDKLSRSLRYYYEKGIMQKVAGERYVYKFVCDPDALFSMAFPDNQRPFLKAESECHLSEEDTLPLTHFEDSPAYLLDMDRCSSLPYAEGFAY
# Outline: as §1
# SPIC = biological target: T2, SPIC (Homo sapiens, UniProt Q8N5J4 1-248)
# T2 sequence: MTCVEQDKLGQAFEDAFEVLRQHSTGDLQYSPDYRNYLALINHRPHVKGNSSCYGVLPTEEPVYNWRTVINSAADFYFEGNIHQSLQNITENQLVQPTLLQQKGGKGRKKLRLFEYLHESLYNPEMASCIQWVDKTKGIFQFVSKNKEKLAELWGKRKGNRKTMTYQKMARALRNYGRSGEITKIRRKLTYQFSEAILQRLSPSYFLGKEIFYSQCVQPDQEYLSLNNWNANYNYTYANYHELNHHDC
# Outline: as §1
# ELF4 = ELF4 (Homo sapiens, UniProt Q99607 1-663)
# ELF4, sequence (Q99607 whole entry): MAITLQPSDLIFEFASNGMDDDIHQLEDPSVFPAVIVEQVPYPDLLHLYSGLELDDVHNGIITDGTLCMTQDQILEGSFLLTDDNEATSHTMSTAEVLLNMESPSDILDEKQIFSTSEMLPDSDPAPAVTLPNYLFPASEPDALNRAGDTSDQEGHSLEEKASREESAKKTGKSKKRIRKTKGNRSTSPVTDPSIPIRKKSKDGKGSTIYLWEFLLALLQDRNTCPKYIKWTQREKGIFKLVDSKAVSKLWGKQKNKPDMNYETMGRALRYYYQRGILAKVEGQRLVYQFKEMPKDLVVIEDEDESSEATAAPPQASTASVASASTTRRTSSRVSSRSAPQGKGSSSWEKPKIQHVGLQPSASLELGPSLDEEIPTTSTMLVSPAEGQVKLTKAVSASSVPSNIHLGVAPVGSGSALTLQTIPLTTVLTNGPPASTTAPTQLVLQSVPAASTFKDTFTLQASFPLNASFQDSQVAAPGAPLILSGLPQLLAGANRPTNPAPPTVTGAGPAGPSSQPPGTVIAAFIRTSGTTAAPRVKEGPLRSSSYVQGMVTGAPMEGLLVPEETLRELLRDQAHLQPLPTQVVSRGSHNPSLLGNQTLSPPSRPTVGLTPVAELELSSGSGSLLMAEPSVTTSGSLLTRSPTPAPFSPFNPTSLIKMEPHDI
# Outline: as §1
# ELK4 = biological target: T3, ELK4 (Homo sapiens, UniProt P28324-2 1-405)
# T3 sequence: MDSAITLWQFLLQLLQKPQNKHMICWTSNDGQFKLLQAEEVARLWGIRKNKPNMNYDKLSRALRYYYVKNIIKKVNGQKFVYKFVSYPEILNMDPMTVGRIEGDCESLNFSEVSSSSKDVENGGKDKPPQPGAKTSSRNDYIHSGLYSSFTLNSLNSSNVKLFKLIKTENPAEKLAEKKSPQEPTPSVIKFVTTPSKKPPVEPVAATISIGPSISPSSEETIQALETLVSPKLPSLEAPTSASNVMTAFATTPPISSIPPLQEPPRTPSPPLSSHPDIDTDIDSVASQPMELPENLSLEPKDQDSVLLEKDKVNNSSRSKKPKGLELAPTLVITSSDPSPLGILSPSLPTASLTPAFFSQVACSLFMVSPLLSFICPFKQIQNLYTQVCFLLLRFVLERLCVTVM
# Outline: as §1
# ETV2 = biological target: T4, ETV2 (Homo sapiens, UniProt O00321 1-342)
# T4 sequence: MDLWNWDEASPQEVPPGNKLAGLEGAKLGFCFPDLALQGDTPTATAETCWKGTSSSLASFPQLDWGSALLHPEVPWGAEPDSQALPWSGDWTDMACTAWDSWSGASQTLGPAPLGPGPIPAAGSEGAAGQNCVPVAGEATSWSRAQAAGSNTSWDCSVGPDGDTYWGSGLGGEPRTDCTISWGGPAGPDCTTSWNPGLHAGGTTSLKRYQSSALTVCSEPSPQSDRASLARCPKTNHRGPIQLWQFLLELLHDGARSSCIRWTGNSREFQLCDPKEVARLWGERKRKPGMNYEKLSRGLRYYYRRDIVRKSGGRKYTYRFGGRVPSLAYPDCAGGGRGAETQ
# Outline: as §1
# ELF3 = biological target: T5, ELF3 (Homo sapiens, UniProt P78545 1-371)
# T5 sequence: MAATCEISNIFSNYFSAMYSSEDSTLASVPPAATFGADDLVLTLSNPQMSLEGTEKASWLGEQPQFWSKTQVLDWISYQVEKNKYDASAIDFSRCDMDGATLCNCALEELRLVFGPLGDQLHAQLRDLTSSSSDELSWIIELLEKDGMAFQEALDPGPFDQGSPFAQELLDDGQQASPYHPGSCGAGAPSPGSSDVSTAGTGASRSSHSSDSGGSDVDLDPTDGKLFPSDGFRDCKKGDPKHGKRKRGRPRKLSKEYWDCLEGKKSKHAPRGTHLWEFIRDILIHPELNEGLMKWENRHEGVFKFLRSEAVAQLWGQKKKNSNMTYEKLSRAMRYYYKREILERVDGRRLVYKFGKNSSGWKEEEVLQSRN
# Outline: as §1
# ETV1 = ETV1 (Homo sapiens, UniProt P50549 1-477)
# ETV1, sequence (P50549 whole entry): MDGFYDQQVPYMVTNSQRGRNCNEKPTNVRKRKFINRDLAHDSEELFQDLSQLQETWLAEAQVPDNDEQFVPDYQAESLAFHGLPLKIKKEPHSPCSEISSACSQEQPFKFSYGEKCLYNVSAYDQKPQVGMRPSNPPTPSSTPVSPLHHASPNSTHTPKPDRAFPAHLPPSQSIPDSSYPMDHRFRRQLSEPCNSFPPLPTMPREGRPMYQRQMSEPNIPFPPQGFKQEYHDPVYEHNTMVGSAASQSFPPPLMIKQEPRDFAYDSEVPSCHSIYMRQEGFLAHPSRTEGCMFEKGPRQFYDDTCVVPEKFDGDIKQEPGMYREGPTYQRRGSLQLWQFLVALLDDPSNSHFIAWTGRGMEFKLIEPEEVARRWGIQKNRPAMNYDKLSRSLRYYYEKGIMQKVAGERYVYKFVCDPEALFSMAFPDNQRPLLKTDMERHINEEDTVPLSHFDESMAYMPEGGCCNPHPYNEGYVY
# Outline: as §1
# ERF = biological target: T6, ERF (Homo sapiens, UniProt P50548 1-548)
# T6 sequence: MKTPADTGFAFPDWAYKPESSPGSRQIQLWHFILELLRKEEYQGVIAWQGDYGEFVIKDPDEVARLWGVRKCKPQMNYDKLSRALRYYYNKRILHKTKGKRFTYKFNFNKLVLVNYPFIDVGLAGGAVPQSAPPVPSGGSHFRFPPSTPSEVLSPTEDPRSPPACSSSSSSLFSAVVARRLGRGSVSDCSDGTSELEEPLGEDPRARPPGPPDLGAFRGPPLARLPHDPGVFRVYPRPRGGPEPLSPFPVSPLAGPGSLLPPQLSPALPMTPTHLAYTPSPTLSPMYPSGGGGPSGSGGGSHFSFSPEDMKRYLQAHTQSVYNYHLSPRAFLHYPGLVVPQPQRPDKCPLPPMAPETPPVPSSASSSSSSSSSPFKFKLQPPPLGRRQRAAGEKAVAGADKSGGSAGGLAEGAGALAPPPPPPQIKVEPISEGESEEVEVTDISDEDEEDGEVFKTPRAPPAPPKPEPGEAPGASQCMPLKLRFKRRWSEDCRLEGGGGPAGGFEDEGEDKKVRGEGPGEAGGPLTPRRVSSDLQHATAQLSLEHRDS
# Outline: as §1
# ETV3L = biological target: T7, ETV3L (Homo sapiens, UniProt Q6ZN32 1-361)
# T7 sequence: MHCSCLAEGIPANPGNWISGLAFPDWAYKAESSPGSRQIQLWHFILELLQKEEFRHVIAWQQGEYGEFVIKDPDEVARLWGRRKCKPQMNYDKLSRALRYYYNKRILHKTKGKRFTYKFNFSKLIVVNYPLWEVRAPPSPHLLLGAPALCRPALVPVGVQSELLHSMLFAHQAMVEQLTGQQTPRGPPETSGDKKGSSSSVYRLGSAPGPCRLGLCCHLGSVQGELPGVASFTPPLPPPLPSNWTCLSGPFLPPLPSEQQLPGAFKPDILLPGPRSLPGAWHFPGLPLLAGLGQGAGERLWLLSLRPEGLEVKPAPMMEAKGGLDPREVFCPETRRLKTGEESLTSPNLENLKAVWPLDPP
# Outline: as §1
# ETS2 = biological target: T8, ETS2 (Homo sapiens, UniProt P15036 1-469)
# T8 sequence: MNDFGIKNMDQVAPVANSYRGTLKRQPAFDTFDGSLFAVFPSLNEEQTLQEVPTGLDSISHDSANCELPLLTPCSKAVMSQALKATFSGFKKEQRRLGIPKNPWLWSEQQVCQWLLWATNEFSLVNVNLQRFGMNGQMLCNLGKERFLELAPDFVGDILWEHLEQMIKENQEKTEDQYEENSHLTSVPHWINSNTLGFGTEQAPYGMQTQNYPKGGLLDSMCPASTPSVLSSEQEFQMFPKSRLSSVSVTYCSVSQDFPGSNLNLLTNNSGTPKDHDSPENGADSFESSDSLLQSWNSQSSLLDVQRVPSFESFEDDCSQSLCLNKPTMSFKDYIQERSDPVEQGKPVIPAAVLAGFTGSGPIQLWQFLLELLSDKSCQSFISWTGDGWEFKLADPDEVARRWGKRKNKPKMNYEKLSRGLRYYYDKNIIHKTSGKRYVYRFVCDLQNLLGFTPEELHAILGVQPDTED
# Outline: as §1
# SPDEF = biological target: T9, SPDEF (Homo sapiens, UniProt O95238 1-335)
# T9 sequence: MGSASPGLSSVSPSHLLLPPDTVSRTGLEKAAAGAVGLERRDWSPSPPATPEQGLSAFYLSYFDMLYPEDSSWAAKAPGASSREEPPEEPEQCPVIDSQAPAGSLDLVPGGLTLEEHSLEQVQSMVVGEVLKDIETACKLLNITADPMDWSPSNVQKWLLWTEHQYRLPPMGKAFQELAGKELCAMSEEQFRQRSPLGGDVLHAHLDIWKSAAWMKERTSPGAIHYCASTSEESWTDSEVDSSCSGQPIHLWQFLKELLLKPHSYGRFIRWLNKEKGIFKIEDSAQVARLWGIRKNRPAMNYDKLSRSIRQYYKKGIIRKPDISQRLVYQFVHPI
# Outline: as §1
# ETV7 = biological target: T10, ETV7 (Homo sapiens, UniProt Q9Y603 1-341)
# T10 sequence: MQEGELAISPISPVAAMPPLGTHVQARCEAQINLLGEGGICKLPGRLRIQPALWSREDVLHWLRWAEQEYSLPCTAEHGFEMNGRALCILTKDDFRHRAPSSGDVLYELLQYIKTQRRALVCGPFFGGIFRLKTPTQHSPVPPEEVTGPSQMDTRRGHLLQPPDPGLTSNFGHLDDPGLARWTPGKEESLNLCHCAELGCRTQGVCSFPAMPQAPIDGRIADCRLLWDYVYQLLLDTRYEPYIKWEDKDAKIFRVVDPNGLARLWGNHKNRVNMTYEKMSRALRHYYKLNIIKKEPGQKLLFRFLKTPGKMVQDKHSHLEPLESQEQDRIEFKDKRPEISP
# Outline: as §1
# ELF5 = biological target: T11, ELF5 (Homo sapiens, UniProt Q9UKW6-2 1-255)
# T11 sequence: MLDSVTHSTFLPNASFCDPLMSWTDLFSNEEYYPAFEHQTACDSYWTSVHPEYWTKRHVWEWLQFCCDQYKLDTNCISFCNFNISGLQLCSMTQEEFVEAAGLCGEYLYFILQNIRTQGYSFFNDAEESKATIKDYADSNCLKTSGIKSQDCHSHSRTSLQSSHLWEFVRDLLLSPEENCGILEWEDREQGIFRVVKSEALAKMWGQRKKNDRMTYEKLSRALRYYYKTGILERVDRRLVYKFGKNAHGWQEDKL
# Outline: as §1
# ETV3 = biological target: T12, ETV3 (Homo sapiens, UniProt P41162-2 1-143)
# T12 sequence: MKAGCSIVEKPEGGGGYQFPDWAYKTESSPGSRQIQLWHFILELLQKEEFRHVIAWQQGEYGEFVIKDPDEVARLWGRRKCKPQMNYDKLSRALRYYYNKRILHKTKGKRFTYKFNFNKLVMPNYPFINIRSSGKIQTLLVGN
# Outline: as §1
# ETV6 = ETV6 (Homo sapiens, UniProt P41212 1-452)
# ETV6, sequence (P41212 whole entry): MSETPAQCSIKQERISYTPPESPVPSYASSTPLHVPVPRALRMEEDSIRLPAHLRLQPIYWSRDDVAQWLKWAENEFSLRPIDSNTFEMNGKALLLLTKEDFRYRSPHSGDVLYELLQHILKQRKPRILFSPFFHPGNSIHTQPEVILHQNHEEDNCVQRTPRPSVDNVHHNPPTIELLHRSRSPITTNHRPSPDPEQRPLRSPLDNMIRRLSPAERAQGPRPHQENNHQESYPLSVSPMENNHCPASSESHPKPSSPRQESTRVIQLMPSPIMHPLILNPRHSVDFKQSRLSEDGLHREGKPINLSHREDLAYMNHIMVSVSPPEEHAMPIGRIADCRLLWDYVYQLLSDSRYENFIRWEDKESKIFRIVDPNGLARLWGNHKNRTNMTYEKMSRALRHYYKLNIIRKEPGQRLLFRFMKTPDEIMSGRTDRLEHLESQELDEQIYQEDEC
# Outline: as §1
Sequence,binding signal (FEV),binding signal (ETV5),binding signal (SPIC),binding signal (ELF4),binding signal (ELK4),binding signal (ETV2),binding signal (ELF3),binding signal (ETV1),binding signal (ERF),binding signal (ETV3L),binding signal (ETS2),binding signal (SPDEF),binding signal (ETV7),binding signal (ELF5),binding signal (ETV3),binding signal (ETV6)
CGGTCT,"1.3 fold enrichment (6-mer frequency, TF over GST control)","1.25 fold enrichment (6-mer frequency, TF over GST control)","1.02 fold enrichment (6-mer frequency, TF over GST control)","1.18 fold enrichment (6-mer frequency, TF over GST control)","1.12 fold enrichment (6-mer frequency, TF over GST control)","1.24 fold enrichment (6-mer frequency, TF over GST control)","1.29 fold enrichment (6-mer frequency, TF over GST control)","1.16 fold enrichment (6-mer frequency, TF over GST control)","1.21 fold enrichment (6-mer frequency, TF over GST control)","1.15 fold enrichment (6-mer frequency, TF over GST control)","1.16 fold enrichment (6-mer frequency, TF over GST control)","1.09 fold enrichment (6-mer frequency, TF over GST control)","1.11 fold enrichment (6-mer frequency, TF over GST control)","1.1 fold enrichment (6-mer frequency, TF over GST control)","1.22 fold enrichment (6-mer frequency, TF over GST control)","1.09 fold enrichment (6-mer frequency, TF over GST control)"
GGACAT,"1.56 fold enrichment (6-mer frequency, TF over GST control)","1.18 fold enrichment (6-mer frequency, TF over GST control)","1.28 fold enrichment (6-mer frequency, TF over GST control)","1.11 fold enrichment (6-mer frequency, TF over GST control)","1.07 fold enrichment (6-mer frequency, TF over GST control)","1.16 fold enrichment (6-mer frequency, TF over GST control)","1.24 fold enrichment (6-mer frequency, TF over GST control)","1.23 fold enrichment (6-mer frequency, TF over GST control)","1.12 fold enrichment (6-mer frequency, TF over GST control)","1.13 fold enrichment (6-mer frequency, TF over GST control)","1.18 fold enrichment (6-mer frequency, TF over GST control)","1.43 fold enrichment (6-mer frequency, TF over GST control)","1.23 fold enrichment (6-mer frequency, TF over GST control)","1.24 fold enrichment (6-mer frequency, TF over GST control)","1.23 fold enrichment (6-mer frequency, TF over GST control)","1.18 fold enrichment (6-mer frequency, TF over GST control)"
ACAAAC,"1.15 fold enrichment (6-mer frequency, TF over GST control)","1.08 fold enrichment (6-mer frequency, TF over GST control)","1.11 fold enrichment (6-mer frequency, TF over GST control)","1.12 fold enrichment (6-mer frequency, TF over GST control)","1.08 fold enrichment (6-mer frequency, TF over GST control)","1.24 fold enrichment (6-mer frequency, TF over GST control)","1.12 fold enrichment (6-mer frequency, TF over GST control)","1.12 fold enrichment (6-mer frequency, TF over GST control)","1.11 fold enrichment (6-mer frequency, TF over GST control)","1.08 fold enrichment (6-mer frequency, TF over GST control)","1.22 fold enrichment (6-mer frequency, TF over GST control)","1.15 fold enrichment (6-mer frequency, TF over GST control)","1.11 fold enrichment (6-mer frequency, TF over GST control)","1.12 fold enrichment (6-mer frequency, TF over GST control)","1.09 fold enrichment (6-mer frequency, TF over GST control)","1.15 fold enrichment (6-mer frequency, TF over GST control)"
